Compound activity: PubChem BioAssay, National Center for Advancing Translational Sciences (NCATS)
Pf growth 96h – P. falciparum growth inhibition at 96 hours; AID 504834; P. falciparum luciferase reporter growth, 96 h; hit rate 6.9% among 320,000; Potency, µM (highest dose often 28.7 µM), most hits filed as inhibitors
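Delayed-death screen, second-generation endpoint: infected erythrocytes, 2% hematocrit, 0.05% parasitemia final; 96 hours at 37 C, 5% CO2; luciferase detection reagent; luminescence decrease equals reduced growth.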
AMA1 RON2 block – disrupts binding of P. falciparum AMA1 to RON2. AlphaScreen AMA1-biotinylated RON2 peptide binding. Potency, µM (doses to about 58.2 µM), usual class: inhibitors. hit rate 0.2% among 360,000. AID 720542; note: nearly all actives have a fitted effect of over 45% in size
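AMA1 (3D7) with his tag at 25 nM final met compounds first, then biotinylated RON2 peptide at 25 nM; detection used donor plus acceptor beads, 10 µg/mL apiece, read by AlphaScreen after 30 min at room temperature.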
Pf growth 48h – inhibits P. falciparum growth in the first generation, 48 h. P. falciparum luciferase growth in erythrocytes, 48 h. Potency, µM (highest dose often 28.7 µM), usual class: inhibitors. hit rate 5.9% among 310,000
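In quantitative HTS format, infected erythrocytes bearing luciferase-reporter parasites were treated for a single generation at 37 C. Luminescence after adding detection reagent served as the growth measure.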
AmpC inh detg – inhibitors of E. coli AmpC beta-lactamase with detergent. Potency, µM (doses to about 114 µM), usual class: inhibitors. AID 485294. hit rate 0.041% among 370,000. P00811. AmpC hydrolysis of nitrocefin, absorbance 480 nm, 0.01% Triton; note: nearly all actives have a fitted effect of over 25% in size
Target sequence (P00811 whole entry, looked up): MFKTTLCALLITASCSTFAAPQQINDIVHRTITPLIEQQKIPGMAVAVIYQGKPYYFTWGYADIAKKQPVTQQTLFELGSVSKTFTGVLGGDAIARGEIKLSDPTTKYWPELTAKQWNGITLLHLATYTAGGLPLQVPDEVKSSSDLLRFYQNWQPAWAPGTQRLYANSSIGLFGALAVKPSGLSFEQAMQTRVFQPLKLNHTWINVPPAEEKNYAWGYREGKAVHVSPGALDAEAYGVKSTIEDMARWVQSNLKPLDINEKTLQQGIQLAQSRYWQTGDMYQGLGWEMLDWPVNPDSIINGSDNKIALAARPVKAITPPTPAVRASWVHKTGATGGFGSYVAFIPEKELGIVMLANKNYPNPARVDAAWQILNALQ
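AmpC (5.3 nM in the dispensed reagent) in 20 mM phosphate pH 7.0 with 0.01% (detergent screen) or 0.0001% Triton X-100 was preincubated with compounds for 15 min at room temperature. Nitrocefin was then added from an 800 uM solution, and hydrolysis was followed at 480 nm.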
AmpC no deterg – AmpC beta-lactamase inhibition without detergent | P00811 | Potency, µM (series often up to 57.1 µM), actives largely listed as inhibitors | hit rate 0.52% among 330,000 | AmpC nitrocefin hydrolysis, absorbance 480 nm, 0.0001% Triton; note: nearly all actives have a fitted effect of over 20% in size
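AmpC (5.3 nM in the dispensed reagent) in 20 mM phosphate pH 7.0 with 0.01% (detergent screen) or 0.0001% Triton X-100 was preincubated with compounds for 15 min at room temperature. Nitrocefin was then added from an 800 uM solution, and hydrolysis was followed at 480 nm.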
HCV inh – inhibitors of hepatitis C virus infection; Huh7.5.1 HCVcc-Cre infection, luciferase reporter, 44 h; Potency, µM (titrated, usually from 41.8 µM), usual class: inhibitors; hit rate 3.4% among 340,000; AID 651820
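Cells seeded at 1,000/well and cultured 4 h, then compounds added followed by HCVcc-Cre virus (~0.5 moi). After 44 h further culture, luciferase substrate was added, plates held 15 min at room temperature, and luminescence read for 15 sec.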
Numbers stand for hits; i = inactive; ? = inconclusive; nt = no result shown. The list is not random: actives were taken first. Their share in the collection is about 11%. Calls come from the whole dose curve; as a rule, active = well fitted curve in the direction sought with a large enough effect; inconclusive = small, poorly fitted or top-dose-only effect, or another doubt; inactive = no such curve, though single readings can be large; an effect the other way counts as inactive or inconclusive.

SMILES | Pf growth 96h | AMA1 RON2 block | Pf growth 48h | AmpC inh detg | AmpC no deterg | HCV inh
CC(=O)c1ccccc1NC(=O)c1ccc2c(c1)NC(=O)C(C)S2 (stereo not drawn) | i | i | i | i | i | 11.2µM
Cc1ccc(-c2nnn(CC(=O)N(CC(=O)NCCC(C)C)c3ccc(F)cc3)n2)cc1 | nt | nt | nt | i | nt | nt
CCC(Oc1ccccc1)C(=O)Nc1ccc(OCc2cc(=O)n3ccc(C)cc3n2)cc1 (stereo not drawn) | nt | nt | nt | i | nt | nt
COc1nc(-c2ccc(C)cc2)ccc1-c1noc(-c2cccnc2)n1 | 12µM | i | i | i | i | i
COc1ccc(S(=O)(=O)N2CCN(c3ccccc3OC)CC2)cc1-c1noc(C)n1 | nt | nt | nt | i | nt | nt
O=C(CCCCCN1C(=O)CCC1=O)Nc1ccc(Br)cc1F | 1µM | i | i | ? | i | i
Cc1ccc(NC2CCCN(C(=O)c3cccc(-c4ncc[nH]4)c3)C2)cc1C (stereo not drawn) | 10µM | i | ? | i | i | i
COc1ccc(CN2C3CCCC2CC(NC(=O)Nc2ccccc2)C3)cc1 (stereo not drawn) | ? | i | 10µM | i | i | i
CCOc1cc(C2C(C#N)=C(N)SC(N)=C2C#N)ccc1OCCN1CCOCC1 | nt | i | 9.3µM | ? | i | i
COCCn1cnc2c1c(=O)n(CC(=O)NC1CCCCC1)c(=O)n2Cc1ccccc1 | nt | i | nt | nt | nt | nt
CC1CCCCC1NC(=O)c1ccc(CNc2c(N3CCCC3)c(=O)c2=O)cc1 (stereo not drawn) | 8.3µM | i | i | i | ? | ?
COc1cc2oc(=O)c(CC(=O)NCCc3ccccc3)c(C)c2cc1Cl | nt | nt | nt | i | nt | nt
Cc1cc2c(NC(=O)Nc3ccc(C(C)(C)C)cc3)cccc2nn1 | 12µM | i | ? | i | i | 14µM
Nc1c2c(nc3ccccc13)CCCC2O (stereo not drawn) | 11µM | i | i | nt | nt | i
COc1ccc(CNC(=O)c2cccc(S(=O)(=O)N3CCCCC3)c2)cc1OC | ? | i | ? | i | i | 6.3µM
COc1ccccc1CNC(=O)c1cc2sccc2n1Cc1ccc(F)cc1 | nt | nt | nt | i | nt | nt
COc1cccc(S(=O)(=O)NCc2ccc(C(=O)N3CCN(c4ccccc4)CC3)cc2)c1 | ? | i | i | i | i | ?
Cc1ccc(-c2nn(-c3ccccc3)cc2/C=N/n2c(-c3ccncc3)n[nH]c2=S)cc1 | ? | i | ? | i | i | i
Cc1ccccc1NC(=O)c1c(C)oc2ccc(O)c(CN3CCCCCC3)c12 | nt | nt | nt | i | nt | nt
Cc1ccc2c(c1)N(CC(=O)c1cccc(Cl)c1)C(=O)C(C)O2 (stereo not drawn) | 4.1µM | i | ? | ? | i | ?
Cc1ccc(-n2ncc(C(=O)NCc3ccco3)c2C2CCN(C(=O)OC(C)(C)C)CC2)c(C)c1 | nt | nt | nt | i | nt | nt
CCCN1Cc2cccc(C(=O)Nc3ccc(OC)c(OC)c3)c2C1=O | nt | i | nt | nt | nt | i
COCCn1c(=NC(=O)/C=C/c2ccccc2)sc2cc(NC(C)=O)ccc21 | 2.6µM | i | ? | ? | i | i
Cc1nc(-c2ccc(F)cc2)c(CC(=O)N2CCN(S(=O)(=O)c3ccccc3Br)CC2)s1 | 8.28µM | i | ? | ? | i | nt
COc1ccc(C(C(=O)NCC2CCCO2)N(C(=O)c2snc(C(N)=O)c2N)c2ccc(C)cc2)cc1OC (stereo not drawn) | 13.1µM | i | 10.4µM | i | i | i
SMILES | Pf growth 96h | AMA1 RON2 block | Pf growth 48h | AmpC inh detg | AmpC no deterg | HCV inh
COC(=O)c1ccc(CNC(=O)c2sccc2-c2ccccc2)cc1 | nt | i | nt | nt | nt | ?
COc1ccccc1OCC#CCn1ccnc1 | i | ? | i | i | i | i
COCCCNC(c1ccccc1)c1ccncc1 (stereo not drawn) | 2.6µM | i | i | i | i | i
COC(=O)c1ccccc1NC(=O)COC(=O)c1ccccc1N=Nc1ccc(N(C)C)cc1 | 9.3µM | ? | ? | i | i | i
CCOc1ccc(Br)cc1C(=O)N/N=C/c1ccccn1 | ? | i | 9.28µM | i | i | ?
CCOC(=O)[C@H]1[C@H]2COc3ccc(C)cc3[C@@H]2N2C(=O)CN(Cc3ccc(C)cc3)C(=O)[C@@]12C | ? | i | ? | i | i | i
COc1ccc(C2(CNC(=O)/C=C/c3ccco3)CCCC2)cc1OC | ? | i | 6.6µM | i | i | i
NC(=O)C1CCN(C2=C(NS(=O)(=O)c3ccccc3)C(=O)c3ccccc3C2=O)CC1 | ? | i | ? | i | i | i
COc1cccc(NC(=O)Cc2csc(COc3cccc(C)c3)n2)c1 | nt | nt | nt | i | nt | nt
